Measurements taken from PubChem BioAssay (NCATS).
Inconclusive results are not listed. A call without a number means that no potency is given here. Calls of active or inactive are those of the source. Calls follow the shape of the dose curve; as a rule, active = well fitted inhibition curve with a large enough effect; inconclusive = small, poorly fitted or top-dose-only effect; inactive = flat fitted curve, though single readings scatter.

Columns and labels:
Assay in all cases: qHTS profiling for inhibitors of Plasmodium falciparum proliferation (AID 504749); also: nearly all actives have a fitted effect of over 60% in size
Details in all cases: P. falciparum in erythrocytes, SYBR Green DNA, 72 h; series mostly up to 28.7 µM
[1] = system: CP247
Summary of the method: (§1)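 Infected RBCs, 0.3% parasitemia/2.5% Hct final; cpd 72 h, 37 C, 5% CO2; lysis buffer with saponin/triton/SYBR Green I, o/n RT dark; FI 485/535; norm. to artemisinin (0.29 uM) and DMSO.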

[2] = system: CP250
Summary of the method: as §1

[3] = system: CP252
Summary of the method: as §1

[4] = system: CP256
Summary of the method: as §1

[5] = system: CP260
Summary of the method: as §1

[6] = system: CP262
Summary of the method: as §1

[7] = system: CP265
Summary of the method: as §1

[8] = system: CP266
Summary of the method: as §1

[9] = system: CP268
Summary of the method: as §1

[10] = system: CP269
Summary of the method: as §1

[11] = system: CP286
Summary of the method: as §1

[12] = system: CP291
Summary of the method: as §1

[13] = system: CP297
Summary of the method: as §1

[14] = system: CP305
Summary of the method: as §1

[15] = system: CP315
Summary of the method: as §1

[16] = system: CP325
Summary of the method: as §1

[17] = system: CP329
Summary of the method: as §1

[18] = system: CP335
Summary of the method: as §1

[19] = system: DFO2036
Summary of the method: as §1

[20] = system: DIV14
Summary of the method: as §1
Potency is read from the fitted curve at half-maximal effect.

| SMILES | Potency [1] | Potency [2] | Potency [3] | Potency [4] | Potency [5] | Potency [6] | Potency [7] | Potency [8] | Potency [9] | Potency [10] | Potency [11] | Potency [12] | Potency [13] | Potency [14] | Potency [15] | Potency [16] | Potency [17] | Potency [18] | Potency [19] | Potency [20] |
| --- | --- | --- | --- | --- | --- | --- | --- | --- | --- | --- | --- | --- | --- | --- | --- | --- | --- | --- | --- | --- |
| Cc1c(C)c2c(c(C)c1O)CC[C@@](C)(CCC[C@H](C)CCC[C@H](C)CCCC(C)C)O2 | inactive | inactive | inactive | inactive | inactive | inactive | inactive | inactive | inactive | inactive | inactive | inactive | inactive | inactive | inactive | inactive | inactive | inactive | inactive | inactive |
| CC(NNC(=O)c1ccccc1)c1ccccc1 (stereo unspecified) | inactive | inactive | inactive | inactive | inactive | inactive | inactive | inactive | inactive | inactive | inactive | inactive | inactive | inactive | inactive | inactive | inactive | inactive | inactive | inactive |
| C[C@]12O[C@H](C[C@]1(O)CO)n1c3ccccc3c3c4c(c5c6ccccc6n2c5c31)CNC4=O | 224 nM (active) | 251 nM (active) | 316 nM (active) | 398 nM (active) | 224 nM (active) | 426 nM (active) | 447 nM (active) | 675 nM (active) | 536 nM (active) | 269 nM (active) | 224 nM (active) | 338 nM (active) | 379 nM (active) | 601 nM (active) | 426 nM (active) | 536 nM (active) | 426 nM (active) | 239 nM (active) | 316 nM (active) | 120 nM (active) |
| CCCC(=O)Nc1ncnc2c1ncn2C1OC2COP(=O)(O)OC2C1OC(=O)CCC (stereo unspecified) | inactive | inactive | inactive | inactive | inactive | inactive | inactive | inactive | inactive | inactive | inactive | inactive | inactive | inactive | inactive | inactive | inactive | inactive | inactive | inactive |
| Cc1c(C)c2c(c(C)c1O)CC[C@@](C)(CCC[C@@H](C)CCC[C@@H](C)CCCC(C)C)O2 | inactive | inactive | inactive | inactive | inactive | inactive | inactive | inactive | inactive | inactive | inactive | inactive | inactive | inactive | inactive | inactive | inactive | inactive | inactive | inactive |
| CC(C)(C)C(=O)OCOC(=O)[C@@H]1N2C(=O)[C@@H](N=CN3CCCCCC3)[C@H]2SC1(C)C | inactive | inactive | inactive | inactive | inactive | inactive | inactive | inactive | inactive | inactive | inactive | inactive | inactive | inactive | inactive | inactive | inactive | inactive | inactive | inactive |
| O=S(=O)(O)c1ccc2c(N=Nc3ccc(S(=O)(=O)O)c4ccccc34)c(O)c(S(=O)(=O)O)cc2c1 | inactive | inactive | inactive | inactive | inactive | inactive | inactive | inactive | inactive | inactive | inactive | inactive | inactive | inactive | inactive | inactive | inactive | inactive | inactive | inactive |
| CCCC(=O)O[C@]1(C(=O)CCl)[C@H](C)C[C@@H]2[C@H]3CCC4=CC(=O)C=C[C@]4(C)[C@@]3(F)C(=O)C[C@@]21C | 2000 nM (active) | 1580 nM (active) | 3160 nM (active) | 794 nM (active) | 2820 nM (active) | 1690 nM (active) | 2820 nM (active) | 3380 nM (active) | 4260 nM (active) | 4260 nM (active) | 2820 nM (active) | 4260 nM (active) | 1900 nM (active) | 4260 nM (active) | 3790 nM (active) | 4260 nM (active) | 1900 nM (active) | 1510 nM (active) | 891 nM (active) | 6010 nM (active) |
| Nc1ncnc2c1ncn2[C@@H]1O[C@H](COP(=O)(O)OP(=O)(O)OP(=O)(O)O)[C@@H](O)[C@H]1O | inactive | inactive | inactive | inactive | inactive | inactive | inactive | – | inactive | inactive | inactive | inactive | inactive | inactive | inactive | inactive | inactive | inactive | inactive | inactive |
| CN=C(NC#N)Nc1ccc(C2=NNC(=O)C[C@@H]2C)cc1 | inactive | inactive | inactive | inactive | inactive | – | inactive | – | – | – | inactive | – | – | – | – | – | – | – | inactive | – |
| Nc1c(Br)cc(Br)cc1CNC1CCC(O)CC1 (stereo unspecified) | inactive | inactive | inactive | inactive | inactive | inactive | inactive | inactive | inactive | inactive | – | inactive | inactive | inactive | inactive | inactive | inactive | – | inactive | inactive |
| CCCCCCC(O)C/C=C/CCCCCCCC(=O)O (stereo unspecified) | inactive | inactive | inactive | inactive | inactive | inactive | inactive | inactive | inactive | inactive | inactive | inactive | inactive | inactive | inactive | inactive | inactive | inactive | inactive | inactive |
| C=CCSSSCC=C | inactive | inactive | inactive | inactive | inactive | inactive | inactive | inactive | inactive | inactive | inactive | inactive | inactive | inactive | inactive | inactive | inactive | inactive | inactive | inactive |
| O=C(O)c1cc(=O)c2c3nc4ccccc4oc-3cc(=O)c2[nH]1 | inactive | inactive | inactive | inactive | 12600 nM (active) | – | inactive | inactive | inactive | inactive | – | inactive | inactive | inactive | inactive | inactive | inactive | – | inactive | – |
| CC(C(=O)O)c1ccc(N2Cc3ccccc3C2=O)cc1 (stereo unspecified) | inactive | inactive | inactive | inactive | inactive | inactive | inactive | inactive | inactive | inactive | inactive | inactive | inactive | inactive | inactive | inactive | inactive | inactive | inactive | inactive |
| O=S(=O)(O)O | inactive | inactive | inactive | inactive | inactive | inactive | inactive | – | inactive | inactive | inactive | inactive | inactive | inactive | inactive | inactive | inactive | inactive | inactive | inactive |
| CC(Cc1ccc(O)c(O)c1)C(C)Cc1ccc(O)c(O)c1 (stereo unspecified) | inactive | inactive | inactive | inactive | inactive | inactive | inactive | inactive | – | – | – | inactive | – | inactive | inactive | inactive | inactive | inactive | inactive | – |
| IC(I)I | inactive | inactive | inactive | inactive | inactive | inactive | inactive | inactive | inactive | inactive | inactive | – | inactive | – | inactive | inactive | inactive | inactive | inactive | – |
| COC(=O)CCC(=O)CN | inactive | inactive | inactive | inactive | inactive | inactive | inactive | – | inactive | inactive | inactive | inactive | inactive | inactive | inactive | inactive | inactive | inactive | inactive | – |
| CCNC(=O)[C@@H]1CCCN1C(=O)[C@H](CCCN=C(N)N)NC(=O)[C@H](CC(C)C)NC(=O)[C@@H](Cc1c[nH]c2ccccc12)NC(=O)[C@H](Cc1ccc(O)cc1)NC(=O)[C@H](CO)NC(=O)[C@H](Cc1c[nH]c2ccccc12)NC(=O)[C@H](Cc1cnc[nH]1)NC(=O)[C@@H]1CCC(=O)N1 | 7080 nM (active) | 8910 nM (active) | 11200 nM (active) | 12600 nM (active) | 3550 nM (active) | – | 7940 nM (active) | 13500 nM (active) | 8490 nM (active) | 7570 nM (active) | 3160 nM (active) | 7570 nM (active) | 6750 nM (active) | 7570 nM (active) | 15100 nM (active) | 12000 nM (active) | 8490 nM (active) | 4780 nM (active) | 5620 nM (active) | 953 nM (active) |
| C[C@H]1C[C@H]2[C@@H]3CCC4=CC(=O)C=C[C@]4(C)[C@@]3(F)[C@@H](O)C[C@]2(C)[C@@]1(O)C(=O)CO | inactive | inactive | inactive | inactive | inactive | inactive | inactive | inactive | inactive | inactive | inactive | inactive | inactive | inactive | inactive | inactive | inactive | inactive | inactive | inactive |
| O=C(O)c1cc(O)c2c(c1)[O][Bi][O]2 | inactive | inactive | inactive | inactive | inactive | inactive | inactive | – | inactive | inactive | inactive | inactive | inactive | inactive | inactive | inactive | inactive | – | inactive | inactive |
| COCC(=O)Nc1cc(Sc2ccccc2)ccc1N=C(NC(=O)OC)NC(=O)OC | inactive | inactive | inactive | inactive | inactive | inactive | inactive | inactive | inactive | inactive | inactive | inactive | inactive | inactive | inactive | inactive | inactive | inactive | inactive | inactive |
| CC1(C)C(C=C(Cl)Cl)C1C(=O)OCc1cccc(Oc2ccccc2)c1 (stereo unspecified) | inactive | inactive | inactive | inactive | inactive | inactive | inactive | inactive | inactive | inactive | – | inactive | inactive | inactive | inactive | inactive | inactive | inactive | inactive | inactive |
